Where a chain is given by its changes, count along the chain named.

For one assay, the target named is T1, SALL4 ZFC4 WT (HT-SELEX) (Mus musculus, UniProt Q8BX22 870-940).
T1 sequence: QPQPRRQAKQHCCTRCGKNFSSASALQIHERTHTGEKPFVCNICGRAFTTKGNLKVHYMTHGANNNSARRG
The assay is described as follows: HT-SELEX; high values mean tight binding. The note with it: protein: recombinant; vector His6-GST; dsDNA, one strand shown. Put shortly: (§1)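 Purified recombinant mouse SALL4 zinc finger cluster 4 (residues 870–940, 1 µg) was incubated with library DNA (1.5 µg first cycle, 200 ng later) in 100 µl of 10 mM Tris–HCl pH 7.5, 50 mM NaCl, poly(dI-dC) and DTT for 10 min at room temperature, with Ni2+ bead capture and reselection for up to 6 cycles in triplicate. MiSeq reads were scanned for 6-mers. Binding signal is each canonical k-mer's read fraction as fold change relative to the initial random library.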
For the sequence GAAGTA, the binding signal is 1.43 ± 0.0516 fold-change vs cycle 0.

On to CAATAG, for which the binding signal stood at 1.21 ± 0.0269 fold-change vs cycle 0.

On to TCGTAA, for which the binding signal was determined as 1.21 ± 0.0956 fold-change vs cycle 0.

Turning to ACTATG, the binding signal was found to be 1.34 ± 0.073 fold-change vs cycle 0.

As for ATTCTC, the binding signal was determined as 1.41 ± 0.062 fold-change vs cycle 0.

For ACGAAT, the binding signal stood at 1.18 ± 0.0691 fold-change vs cycle 0.

As for GCATTA, the binding signal came to 1.15 ± 0.025 fold-change vs cycle 0.

Turning to CTCTTA, the binding signal turned out to be 1.46 ± 0.0534 fold-change vs cycle 0.

As to ACCATA, the binding signal was determined as 1.42 ± 0.0615 fold-change vs cycle 0.

For AGAATA, the binding signal is 2.17 ± 0.0586 fold-change vs cycle 0.

With GGTATA, the binding signal is 1.3 ± 0.0598 fold-change vs cycle 0.

On to GTGTTA, for which the binding signal was determined as 1.31 ± 0.0667 fold-change vs cycle 0.

For ATACGA, the binding signal came to 1.26 ± 0.0299 fold-change vs cycle 0.

Turning to GGAATA, the binding signal turned out to be 1.41 ± 0.0746 fold-change vs cycle 0.

Regarding ATGATG, the binding signal stood at 1.43 ± 0.0727 fold-change vs cycle 0.

As to GAACTA, the binding signal was found to be 1.37 ± 0.088 fold-change vs cycle 0.

The target of the next assay is T2, SALL4 ZFC4 R900W (HT-SELEX) (Mus musculus, UniProt Q8BX22 870-940, R900W).
T2 sequence: T1 sequence with R31W
In words: HT-SELEX; high values mean tight binding. The note with it: protein: recombinant; vector His6-GST; dsDNA, one strand shown. Put shortly:
as §1
Consider ATTGTG, for which the binding signal worked out at 1.18 ± 0.0444 fold-change vs cycle 0.

CAGATA: the binding signal worked out at 1.33 ± 0.0549 fold-change vs cycle 0.

In the case of GCTTTA, the binding signal was determined as 1.09 ± 0.0574 fold-change vs cycle 0.

For AAAACT, the binding signal turned out to be 1.7 ± 0.107 fold-change vs cycle 0.

For the sequence CATCTC, the binding signal was 1.01 ± 0.0376 fold-change vs cycle 0.

AGGATG: the binding signal was 1.04 ± 0.0516 fold-change vs cycle 0.

As for CATAGA, the binding signal came to 1.37 ± 0.0567 fold-change vs cycle 0.

As to GAGAGA, the binding signal is 1.06 ± 0.0438 fold-change vs cycle 0.

Consider AAATGG, for which the binding signal was determined as 1.16 ± 0.0862 fold-change vs cycle 0.

Consider ATAGCA, for which the binding signal worked out at 1.21 ± 0.0922 fold-change vs cycle 0.

On to AATACG, for which the binding signal was 1.11 ± 0.0569 fold-change vs cycle 0.

Turning to ATACCA, the binding signal came to 1.39 ± 0.0221 fold-change vs cycle 0.

As for ACTCCA, the binding signal turned out to be 1.03 ± 0.0645 fold-change vs cycle 0.

With CTCAAA, the binding signal was found to be 1.2 ± 0.0701 fold-change vs cycle 0.

CAAATG: the binding signal came to 1.17 ± 0.0524 fold-change vs cycle 0.

On to ACAAAC, for which the binding signal is 1.23 ± 0.0488 fold-change vs cycle 0.

On to CCAATA, for which the binding signal came to 1.24 ± 0.0246 fold-change vs cycle 0.

Values taken from publication PMC9838217, “Structure of SALL4 zinc finger domain reveals link between AT-rich DNA binding and Okihiro syndrome”.
